# Experimental data: PubChem BioAssay (NCATS)
# Inconclusive results are not listed. A call without a number means that no potency is given here. Active and inactive are the calls of the source. Unless noted, calls come from the whole dose curve; as a rule, active = well fitted curve in the direction sought with a large enough effect; inconclusive = small, poorly fitted or top-dose-only effect, or another doubt; inactive = no such curve, though single readings can be large; an effect the other way counts as inactive or inconclusive.
# What was measured:
# [1] = High-throughput drug toxicity screening in the BPDCN cell line Gen2.2 (AID 1224824; call rule not given here;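 note: cells exposed to compounds for 48 h before reading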); settings: Gen2.2 BPDCN cells; at 45.8 µM (top of the series)
# In short: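 Gen2.2, 500 cells/well, phenol red-free RPMI/10% FBS/Pen-Strep; 48 h cpd, 37 °C/5% CO2; CTG lum, 15 min RT. Norm: DMSO = 100%, bortezomib 9.2 uM final = 0%.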
# [2] = High-throughput drug toxicity screening in the BPDCN cell line Cal-1 (AID 1224825; call rule not given here); settings: Cal-1 BPDCN cell viability, qHTS; at 45.8 µM (top of the series)
# In short: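 500 Cal-1 cells/well, RPMI + glutamine + 10% FBS (phenol red-free); cpd added by pin tool; 48 h, 37C, 5% CO2; CTG 15 min RT, lumi read. Normalised: DMSO 100%, bortezomib 9.2 uM 0%.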
# [3] = qHTS assay for measurement of the activity of small molecule inhibitors on Zika virus induced Caspase-3 activity in human iPSC derived neural progenitor cells (hNPCs) (AID 1224857); note: nearly all actives have a fitted effect of over 65% in size; note: potency is the fitted concentration of half-maximal effect
# In short: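 In medium with heparin 2 ug/ml and cyclopamine 2 uM, hNPCs (350 cells/well) received compound for one hour and then Zika virus at 2 FFU/cell; caspase activity was measured by Caspase-Glo 3/7 luminescence 6 h post-infection.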
# [4] = qHTS assay for measurement of the activity of small molecule inhibitors on Zika virus induced Caspase-3 activity in human astrocytoma cells (AID 1224859); note: potency is the fitted concentration of half-maximal effect
# In short: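 A cell-based luminescent caspase-3/7 assay used SNB-19 cells infected with ZIKV (2 FFU/cell) for 6 h following 1 h compound pretreatment.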
# [5] = qHTS Screen of the MIPE 4.0 Collection Against Ewings Sarcoma (RDES) (AID 1259252); note: nearly all actives have a fitted effect of over 35% in size; note: potency is the fitted concentration of half-maximal effect
# In short: (§1)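 Cells plated in serum-containing RPMI (5% FBS) and treated with compound dilutions for 48 h. Readout luminescent viability; normalization relied on vehicle (no inhibition) and media-only columns (full inhibition).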
# [6] = qHTS Screen of the MIPE 4.0 Collection Against Ewings Sarcoma (TC32) (AID 1259256); note: nearly all actives have a fitted effect of over 45% in size; note: potency is the fitted concentration of half-maximal effect
# In short: as §1
# [7] = qHTS Screen of the MIPE 4.0 Collection Against Ewings Sarcoma (EW8) (AID 1259255); note: nearly all actives have a fitted effect of over 35% in size; note: potency is the fitted concentration of half-maximal effect
# In short: as §1
# [8] = qHTS Screen of the MIPE 4.0 Collection Against Ewings Sarcoma (TC71) (AID 1259253); note: potency is the fitted concentration of half-maximal effect; nearly all actives have a fitted effect of over 40% in size
# In short: as §1
# [9] = qHTS assay to identify small molecule inhibitors of chordoma cells - UCH-1 (AID 1259355); note: nearly all actives have a fitted effect of over 55% in size
# In short: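 Seed 800 cells per well; incubate overnight at 37 C, 5% CO2. Add test compounds (15 concentrations), then the auranofin–topoisomerase-agent combination. Incubate 48hr, add CellTiter-Glo, wait 30min, read luminescence.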
# [10] = qHTS assay to identify small molecule inhibitors of chordoma cells - UCH-2 (AID 1259356)
smiles,measurement,setting,value
O=C(N[C@H]1CN2CCC1CC2)c1ccc(Cl)cc1,"cell viability, % of control (lower = more cytotoxic)",[1],126%
same,viability (% of control),[2],106%
same,Potency,[3],inactive
same,Potency,[4],inactive
same,Potency,[5],8.33 µM (active)
same,Potency,[6],14.8 µM (active)
O=C1C=CC[C@@H]2[C@H]3CCCN4CCC[C@@H](CN12)[C@@H]34,"cell viability, % of control (lower = more cytotoxic)",[1],126%
same,viability (% of control),[2],120%
same,Potency,[3],4.69 µM (active)
same,Potency,[4],3.32 µM (active)
same,Potency,[6],16.6 µM (active)
CCNC(=O)CC1N=C(c2ccc(Cl)cc2)c2cc(OC)ccc2-n2c(C)nnc21 (stereo not given),"cell viability, % of control (lower = more cytotoxic)",[1],15.2%
same,viability (% of control),[2],11.7%
same,Potency,[3],inactive
same,Potency,[4],inactive
same,Potency,[5],13.2 µM (active)
same,Potency,[7],20.9 µM (active)
same,Potency,[6],16.6 µM (active)
Cc1c(N)nc([C@H](CC(N)=O)NC[C@@H](N)C(N)=O)nc1C(=O)N[C@H](C(=O)N[C@@H](C)[C@H](O)[C@@H](C)C(=O)N[C@@H](C(=O)NCCc1nc(-c2nc(C(=O)NCCC[S+](C)C)cs2)cs1)[C@@H](C)O)C(O[C@H]1O[C@H](CO)[C@H](O)[C@@H](O)[C@@H]1O[C@H]1O[C@H](CO)[C@@H](O)[C@H](OC(N)=O)[C@H]1O)c1cnc[nH]1 (stereo not given in full),"cell viability, % of control (lower = more cytotoxic)",[1],132%
same,viability (% of control),[2],16%
same,Potency,[3],inactive
same,Potency,[4],inactive
same,Potency,[5],1.05 µM (active)
same,Potency,[7],0.264 µM (active)
same,Potency,[6],0.418 µM (active)
C[C@@H]1CC[C@@]2(OC1)O[C@H]1C[C@H]3[C@@H]4CC=C5C[C@@H](O[C@@H]6O[C@H](CO)[C@@H](O[C@@H]7O[C@@H](C)[C@H](O)[C@@H](O)[C@@H]7O)[C@H](O)[C@@H]6O[C@@H]6O[C@@H](C)[C@H](O)[C@@H](O)[C@@H]6O)CC[C@]5(C)[C@@H]4CC[C@]3(C)[C@@H]1[C@H]2C,"cell viability, % of control (lower = more cytotoxic)",[1],10.6%
same,viability (% of control),[2],12.9%
same,Potency,[3],inactive
same,Potency,[4],inactive
same,Potency,[5],4.18 µM (active)
same,Potency,[7],3.72 µM (active)
same,Potency,[6],3.72 µM (active)
c1cc2c(cc1[C@H]1OC[C@H]3[C@H]1CO[C@H]3c1ccc3c(c1)OCO3)OCO2,"cell viability, % of control (lower = more cytotoxic)",[1],197%
same,viability (% of control),[2],91%
same,Potency,[3],inactive
same,Potency,[4],inactive
same,Potency,[7],inactive
same,Potency,[6],inactive
c1ccc2c(CN3CCNCC3)cccc2c1,"cell viability, % of control (lower = more cytotoxic)",[1],112%
same,viability (% of control),[2],99%
same,Potency,[3],inactive
same,Potency,[4],inactive
same,Potency,[5],inactive
same,Potency,[7],inactive
same,Potency,[6],inactive
C[C@]12CC[C@H]3[C@@H](CCC4=CC(=O)CC[C@@]43C)[C@H]1CC[C@H]2O,"cell viability, % of control (lower = more cytotoxic)",[1],83.2%
same,viability (% of control),[2],101%
same,Potency,[3],inactive
same,Potency,[4],inactive
same,Potency,[5],inactive
same,Potency,[7],inactive
same,Potency,[6],inactive
CCN1C[C@]2(OC(=O)c3ccccc3NC(C)=O)CC[C@H](OC)[C@@]34[C@H]5CC6[C@@H](OC)C[C@](O)(C(C[C@@H]23)[C@@H]14)[C@@]5(O)[C@@H]6OC,"cell viability, % of control (lower = more cytotoxic)",[1],137%
same,viability (% of control),[2],108%
same,Potency,[3],inactive
same,Potency,[4],inactive
same,Potency,[5],inactive
same,Potency,[7],inactive
same,Potency,[6],inactive
C[C@](O)(COc1ccc(C#N)cc1)C(=O)Nc1ccc(C#N)c(C(F)(F)F)c1,"cell viability, % of control (lower = more cytotoxic)",[1],54.6%
same,viability (% of control),[2],99.4%
same,Potency,[3],inactive
same,Potency,[4],inactive
same,Potency,[5],inactive
same,Potency,[7],inactive
same,Potency,[6],inactive
Cc1nc(-c2ccc(-c3ccc(C(=O)N4CCc5cc6c(cc54)C4(CCN(C)CC4)CO6)cc3)c(C)c2)no1,"cell viability, % of control (lower = more cytotoxic)",[1],163%
same,viability (% of control),[2],126%
same,Potency,[3],inactive
same,Potency,[4],inactive
same,Potency,[5],inactive
same,Potency,[7],inactive
same,Potency,[6],inactive
CC[C@H]1C=CC=CC[C@@H](C)[C@H](O)[C@@](C)(O)C(=O)[C@@H](C)[C@H](O)[C@@H](C)C(=O)[C@@H](C)[C@H](O)[C@@H](C)C=CC(=O)O[C@@H]2[C@@H](C)[C@H](CC1)O[C@]1(CC[C@H](C)[C@H](C[C@@H](C)O)O1)[C@H]2C,"cell viability, % of control (lower = more cytotoxic)",[1],8.73%
same,viability (% of control),[2],6.39%
same,Potency,[3],inactive
same,Potency,[4],inactive
same,Potency,[8],0.0118 µM (active)
same,Potency,[7],4.69 µM (active)
O=C(Oc1ccc([N+](=O)[O-])cc1)N1CCN(Cc2cccc(Oc3ccccc3)c2)CC1,"cell viability, % of control (lower = more cytotoxic)",[1],151%
same,viability (% of control),[2],54.4%
same,Potency,[3],inactive
same,Potency,[4],inactive
same,Potency,[5],inactive
same,Potency,[7],inactive
same,Potency,[6],inactive
C[C@@]12OC(=O)[C@]1([C@@H](O)[C@@H]1C=CCCC1)NC(=O)[C@H]2CCCl,"cell viability, % of control (lower = more cytotoxic)",[1],5.68%
same,viability (% of control),[2],3.86%
same,Potency,[3],inactive
same,Potency,[4],inactive
same,Potency,[5],0.0372 µM (active)
same,Potency,[7],0.0264 µM (active)
same,Potency,[6],0.0418 µM (active)
CCOP(=O)(OCC)C(C)NC(=O)N(CCCl)N=O (stereo not given),"cell viability, % of control (lower = more cytotoxic)",[1],109%
same,viability (% of control),[2],103%
same,Potency,[3],inactive
same,Potency,[4],inactive
same,Potency,[5],inactive
same,Potency,[7],inactive
same,Potency,[6],inactive
CC=C(C)C(=O)N[C@@H](c1ccccc1)[C@@H](O)C(=O)O[C@H]1C[C@@]2(O)[C@@H](OC(=O)c3ccccc3)[C@@H]3[C@]4(OC(C)=O)CO[C@@H]4C[C@H](O)[C@@]3(C)C(=O)[C@H](OC(C)=O)C(=C1C)C2(C)C,"cell viability, % of control (lower = more cytotoxic)",[1],47%
same,viability (% of control),[2],19.1%
same,Potency,[3],inactive
same,Potency,[4],inactive
same,Potency,[5],inactive
same,Potency,[7],inactive
same,Potency,[6],inactive
CCOC(=O)c1c(C(C#N)=CN)c2ccc(Cl)c(Cl)c2n1C,"cell viability, % of control (lower = more cytotoxic)",[1],130%
same,viability (% of control),[2],94.3%
same,Potency,[3],inactive
same,Potency,[4],inactive
same,Potency,[7],inactive
same,Potency,[6],inactive
C[C@]12CCC(=O)C(O)=C1CC[C@@H]1[C@H]3CCC(=O)[C@@]3(C)CC[C@@H]12,"cell viability, % of control (lower = more cytotoxic)",[1],78%
same,viability (% of control),[2],116%
same,Potency,[3],inactive
same,Potency,[4],inactive
same,Potency,[9],inactive
same,Potency,[10],inactive
CC(C)(C)c1cc(C=C(C#N)C#N)cc(Br)c1O,"cell viability, % of control (lower = more cytotoxic)",[1],12.6%
same,viability (% of control),[2],11%
same,Potency,[3],inactive
same,Potency,[4],inactive
same,Potency,[6],26.4 µM (active)
O=C(N[C@@H](COc1ccc2[nH]c(=O)[nH]c2c1)c1ccccc1)c1cccn(Cc2ccc(F)c(F)c2)c1=O,"cell viability, % of control (lower = more cytotoxic)",[1],46.5%
same,viability (% of control),[2],36.8%
same,Potency,[3],inactive
same,Potency,[4],inactive
same,Potency,[5],23.5 µM (active)
same,Potency,[6],18.7 µM (active)
